{
  "source": "PubChem BioAssay (NCATS)",
  "note": "Several values for one entry are separate records, joined by “and”; a condition that tells them apart may be missing. Equal entries are not always repeated. Inconclusive results are not listed. A call without a number means that no potency is given here. Some compounds were tested as several samples or in several runs, with calls that do not always agree. Activity calls are given as the source filed them. Unless noted, the call rests on the fitted dose curve; in most records, active means well fitted curve in the direction sought with a large enough effect in the repeat runs; inconclusive means weak or mixed curves; inactive means no such curve, though single readings can be large; an effect the other way counts as inactive or inconclusive. Potency means the concentration at half of the fitted maximal effect.",
  "data": [
    {"target": "Cytochrome P450 2C9 (Homo sapiens) (UniProt P11712)", "sequence (P11712 whole entry, looked up)": "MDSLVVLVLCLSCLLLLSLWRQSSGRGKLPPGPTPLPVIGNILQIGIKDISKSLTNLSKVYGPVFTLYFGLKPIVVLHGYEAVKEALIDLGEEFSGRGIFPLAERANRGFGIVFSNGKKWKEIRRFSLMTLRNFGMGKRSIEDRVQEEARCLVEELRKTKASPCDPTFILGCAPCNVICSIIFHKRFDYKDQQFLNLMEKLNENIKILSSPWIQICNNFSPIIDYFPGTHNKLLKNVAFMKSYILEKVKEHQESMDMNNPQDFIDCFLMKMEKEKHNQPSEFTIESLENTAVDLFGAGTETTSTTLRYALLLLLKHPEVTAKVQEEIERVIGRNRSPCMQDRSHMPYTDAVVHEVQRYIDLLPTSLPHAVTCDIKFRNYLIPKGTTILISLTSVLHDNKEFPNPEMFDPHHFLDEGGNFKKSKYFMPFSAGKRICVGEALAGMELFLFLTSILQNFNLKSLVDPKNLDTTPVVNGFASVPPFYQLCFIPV", "experiment": "Cytochrome P450 family 2 subfamily C member 9 (CYP2C9) small molecule antagonists: luciferase biochemical (cell-free) qHTS assay (AID 1645842); further: nearly all actives have a fitted effect of over 55% in size", "details": "P450-Glo CYP2C9 enzyme assay, luciferin luminescence; series mostly up to 57.4 µM", "outline": "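P450-Glo CYP2C9 system: proluciferin substrate with enzyme in mix containing 0.4% BSA, 10 min at room temperature, then NADPH regeneration solution added and incubated 1 h at 37C. Detection reagent stopped reaction; luminescence read after 20 min as RLU.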", "values": [
      {"smiles": "COc1ccc(C2(C#N)CCC(C(=O)O)CC2)cc1OC1CCCC1", "note": "(centres undefined)", "Potency": "inactive"},
      {"smiles": "O=C(NOCC1CC1)c1ccc(F)c(F)c1Nc1ccc(I)cc1Cl", "Potency": "0.617 µM (active)"},
      {"smiles": "CC1Cc2ccccc2N1NC(=O)c1ccc(Cl)c(S(N)(=O)=O)c1", "note": "(centres undefined)", "Potency": "inactive"},
      {"smiles": "COC1=C(OC)C(=O)C(CCCCCCCCCCO)=C(C)C1=O", "Potency": "7.76 µM (active)"},
      {"smiles": "CCCCN(CCCC)CCC(O)c1cc2c(Cl)cc(Cl)cc2c2cc(C(F)(F)F)ccc12", "note": "(centres undefined)", "Potency": "inactive"},
      {"smiles": "O=c1oc2cc(O)ccc2s1", "Potency": "inactive"},
      {"smiles": "COc1cc(C(C)=O)ccc1OCCCN1CCC(c2noc3cc(F)ccc23)CC1", "Potency": "inactive"},
      {"smiles": "CCCCCCCCOc1ccccc1C(=O)Nc1ccc(C(=O)OCC[N+](C)(CC)CC)cc1", "Potency": "1.55 µM (active)"},
      {"smiles": "Cc1ccc(C(=O)c2cc(O)c(O)c([N+](=O)[O-])c2)cc1", "Potency": "5.49 µM (active)"},
      {"smiles": "CCOc1cc(CC(=O)N[C@@H](CC(C)C)c2ccccc2N2CCCCC2)ccc1C(=O)O", "Potency": "inactive"},
      {"smiles": "Cc1nc(Nc2ncc(C(=O)Nc3c(C)cccc3Cl)s2)cc(N2CCN(CCO)CC2)n1", "Potency": "inactive"},
      {"smiles": "Cc1cc(=O)c2c(O)c3c(O)cc(=O)c4c3c3c(cc(O)c1c23)C(C)(C)C=4O", "Potency": "inactive"},
      {"smiles": "CCN(CC)CCOc1ccc(Cc2ccccc2)cc1", "Potency": "inactive"},
      {"smiles": "Cc1cc2c(s1)Nc1ccccc1N=C2N1CCN(C)CC1", "Potency": "inactive"},
      {"smiles": "Cc1cccc(CN2CCN(C(c3ccccc3)c3ccc(Cl)cc3)CC2)c1", "note": "(centres undefined)", "Potency": "11 µM (active)"},
      {"smiles": "NC(=NCc1ccccc1)NC(=O)c1nc(Cl)c(N)nc1N", "Potency": "inactive"},
      {"smiles": "CN(C)[C@@H](CCOc1cccc2ccccc12)c1ccccc1", "Potency": "15.5 µM (active) and 21.3 µM (active)"},
      {"smiles": "Cc1ccc(NC(=O)c2ccc(CN3CCN(C)CC3)cc2)cc1Nc1nccc(-c2cccnc2)n1", "Potency": "inactive and 23.9 µM (active)"},
      {"smiles": "Cc1cc(C2CCCCC2)n(O)c(=O)c1", "Potency": "inactive"},
      {"smiles": "CC1=C(C)C(=O)C(C(CCCCCC(=O)O)c2ccccc2)=C(C)C1=O", "note": "(centres undefined)", "Potency": "17.4 µM (active)"},
      {"smiles": "CCCS(=O)c1ccc2nc(NC(=O)OC)[nH]c2c1", "note": "(centres undefined)", "Potency": "inactive"},
      {"smiles": "CC1(C)CCC(C)(C)c2cc(NC(=O)c3ccc(C(=O)O)cc3)ccc21", "Potency": "inactive"}
    ]},
    {"target": "Papain (Carica papaya) (UniProt P00784)", "sequence (P00784 whole entry, looked up)": "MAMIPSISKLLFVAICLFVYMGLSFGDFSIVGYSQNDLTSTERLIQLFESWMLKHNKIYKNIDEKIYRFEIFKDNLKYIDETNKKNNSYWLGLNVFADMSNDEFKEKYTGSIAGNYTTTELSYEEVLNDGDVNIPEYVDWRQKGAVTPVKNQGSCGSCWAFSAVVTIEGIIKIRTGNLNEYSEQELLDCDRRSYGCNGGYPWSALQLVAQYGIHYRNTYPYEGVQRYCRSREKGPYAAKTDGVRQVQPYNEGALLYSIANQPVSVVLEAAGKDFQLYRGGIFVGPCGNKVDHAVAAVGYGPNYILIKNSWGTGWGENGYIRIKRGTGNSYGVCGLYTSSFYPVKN", "experiment": "Primary qHTS assay for inhibitors of the protease papain (AID 1645873; active means well fitted curve in the direction sought with a large enough effect; an effect the other way counts as inactive or inconclusive;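 further: papain turnover of Z-FR-AMC read as the AMC fluorescence gain over 10 min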)", "details": "papain Z-FR-AMC cleavage, AMC fluorescence; series mostly up to 49.8 µM", "values": [
      {"smiles": "CC(=O)NC[C@H]1CN(c2ccc(N3CCOCC3)c(F)c2)C(=O)O1", "Potency": "inactive"},
      {"smiles": "Oc1ccc(-c2nc(-c3ccc(F)cc3)c(-c3ccncc3)[nH]2)cc1", "Potency": "inactive"},
      {"smiles": "NC(=NCc1ccccc1)NC(=O)c1nc(Cl)c(N)nc1N", "Potency": "31.6 µM (active)"},
      {"smiles": "CN(C)CCCC1(c2ccc(F)cc2)OCc2cc(C#N)ccc21", "note": "(centres undefined)", "Potency": "inactive"},
      {"smiles": "CN(C)C(=O)[C@H](O)[C@H](Cc1ccccc1)NC(=O)c1cc2cc(Cl)ccc2[nH]1", "Potency": "inactive"},
      {"smiles": "Nc1nc(OCc2ccccc2)c2[nH]cnc2n1", "Potency": "inactive"},
      {"smiles": "C[C@@H](c1ncncc1F)[C@](O)(Cn1cncn1)c1ccc(F)cc1F", "Potency": "inactive"}
    ]}
  ]
}
